# Several values for one entry are separate records, joined by “and”; a condition that tells them apart may be missing. Equal entries are not always repeated. Inconclusive results are not listed. Activity calls are given as the source filed them. Unless noted, no stated cut-off is given here; in the data, active means inhibition above about 80%; inactive means the rest.
# What was measured:
# [1] = growth inhibition of DIPG glioma cells, dose response, cell-based, SU-DIPG-XVII, MIPE5.0, CellTiter-Glo, qHTS (AID 1347060; cut-off not given, nearly all actives have AC50 up to about 26 µM;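 on AC50: cells exposed to compound for 48 hours before viability readout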); conditions: SU-DIPG-XVII viability, CellTiter-Glo ATP luminescence
# [2] = growth inhibition of DIPG glioma cells, dose response, cell-based, JHH-DIPG-1, MIPE4.0, CellTiter-Glo, qHTS (AID 1347062; cut-off not given, nearly all actives have AC50 up to about 27 µM;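 further: cells exposed to compound for two days before readout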); conditions: JHH-DIPG-1 viability, CellTiter-Glo ATP luminescence
# [3] = JHH-DIPG-1 glioma cell viability, MIPE5.0 library, CellTiter-Glo luminescence, qHTS (AID 1347067; cut-off not given, nearly all actives have AC50 up to about 26 µM;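 further: cells exposed to compound for 48 hours before readout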); conditions: JHH-DIPG-1 glioma viability, CellTiter-Glo ATP luminescence
# [4] = growth inhibition of DIPG glioma cells, dose response, cell-based, SU-DIPG-IV, MIPE4.0, CellTiter-Glo, qHTS (AID 1347063; cut-off not given, nearly all actives have AC50 up to about 30 µM;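 further: compound exposure lasted 48 hours before the viability readout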); conditions: SU-DIPG-IV viability, CellTiter-Glo ATP luminescence
# [5] = growth inhibition of DIPG glioma cells, dose response, cell-based, SU-DIPG-XIII, MIPE5.0, CellTiter-Glo, qHTS (AID 1347064; cut-off not given, nearly all actives have AC50 up to about 23 µM;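 on AC50: cells exposed to compound for 48 hours before the viability read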); conditions: SU-DIPG-XIII viability, CellTiter-Glo ATP luminescence
# [6] = viability loss in pontine glioma line – cell-based, SU-DIPG-XXV, MIPE5.0, CellTiter-Glo, qHTS, dose response (AID 1347065; cut-off not given, nearly all actives have AC50 up to about 26 µM;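 further: cells exposed to compound for 48 hours before ATP readout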); conditions: CellTiter-Glo ATP luminescence
# [7] = SU-DIPG-VI glioma cell viability, MIPE4.0 library, CellTiter-Glo luminescence, qHTS (AID 1347066; cut-off not given, nearly all actives have AC50 up to about 30 µM;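 further: cells exposed to compound for 48 hours before readout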); conditions: CellTiter-Glo ATP luminescence
# [8] = SU-DIPG-XXV glioma cell viability, MIPE5.0 library, qHTS (AID 1347068; cut-off not given, nearly all actives have IC50 up to about 30 µM;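 on IC50: cells exposed to compound for 48 hours before viability readout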)
# [9] = sensitizers of A549 cells to miR-34 induction, primary screen, imaging, A549 dox-inducible miR-34, nuclei and caspase counts (AID 1347080;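 active means compounds whose cell count with miR-34 switched on is under 0.7 times the count with it off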); conditions: A549 miR-34 inducible, Hoechst nuclei count, 48 h
# [10] = survival rescue of mitochondrial mutant cells in low glucose, primary screen, MELAS cybrids, Rieske KO mouse fibroblasts, CellTiter-Glo (AID 1508586;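 active means mean z-score across replicates of 1.96 or higher in either the MELAS or the Rieske mutant cell line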;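 further: z relative to plate mean and SD of compound and empty wells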)
# [11] = LFS_MB_P medulloblastoma growth inhibition, cell-based, chromothripsis tumors, cisplatin or BGB combos (AID 1671449); conditions: LFS_MB_P medulloblastoma cells;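 further: cells exposed for 96 hours; 0% = vehicle DMSO and 100% = killing by high DMSO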
# [12] = HDN33 neuroblastoma growth inhibition, cell-based, chromothripsis tumors, cisplatin or BGB combos (AID 1671450); conditions: HDN33 neuroblastoma cells, stronger effect = higher value;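 further: cells exposed to compound for four days; 0% = vehicle DMSO and 100% = cell killing by high DMSO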
# [13] = ICB984 medulloblastoma cell growth inhibition, synergistic combos for chromothripsis tumors, cisplatin or BGB combos (AID 1671451; call rule not given here;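 further: cells exposed for 96 hours before readout; 0% = vehicle DMSO and 100% = killing by high DMSO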); conditions: ICB984 medulloblastoma cells, drug combinations, stronger effect = higher value
# [14] = HTB85 osteosarcoma cell growth inhibition, synergistic combos for chromothripsis tumors, BGB or cisplatin IC20 combos (AID 1671453); conditions: HTB85 osteosarcoma cells, drug combinations, stronger effect = higher value;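 further: cells exposed for 96 hours before readout; 0% = vehicle DMSO and 100% = high DMSO killing control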
# [15] = MDA-MB-436 breast carcinoma cell growth inhibition, synergistic combos for chromothripsis tumors, BGB or cisplatin combos (AID 1671458; call rule not given here;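 further: cells exposed for 96 hours; 0% = vehicle DMSO and 100% = killing by high DMSO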); conditions: MDA-MB-436 breast carcinoma growth inhibition, drug combinations, stronger effect = higher value
# [16] = growth inhibition of BT084 medulloblastoma cells, cell-based, ICGC_MB145, cisplatin and BGB IC40 combos (AID 1671461); conditions: drug combinations, stronger effect = higher value;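 further: cells exposed to drugs for 96 hours; 0% = vehicle DMSO and 100% = high DMSO full killing control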
# [17] = growth inhibition of RCMB18 medulloblastoma cells, cell-based, cisplatin and BGB IC40 combos (AID 1671462); conditions: stronger effect = higher value;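 further: cells exposed to compound for four days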
# [18] = growth inhibition of CRL1545 osteosarcoma cells, cell-based, cisplatin and BGB IC20 combos (AID 1671464); conditions: stronger effect = higher value;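 further: cells exposed to compound for 96 hours before readout; 0% = vehicle DMSO and 100% = high DMSO killing control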
# [19] = measured here: with BGB IC20 combination, at 0.5 µM
# [20] = measured here: with cisplatin IC20 combination, at 0.5 µM
compound,measurement,setting,value
CNC(=O)c1c(-c2ccc(F)cc2)oc2cc(N(CCO)S(C)(=O)=O)c(C3CC3)cc12,outcome,[1],inactive
same,AC50,[2],20.9 µM (active)
same,outcome,[3],inactive
CC1(C)CCC2=C(O1)c1ccccc1C(=O)C2=O,AC50,[1],11.8 µM (active)
same,AC50,[4],20.9 µM (active)
same,AC50,[5],6.61 µM (active)
same,AC50,[6],9.34 µM (active)
same,AC50,[7],20.9 µM (active)
same,AC50,[3],7.42 µM (active)
same,IC50,[8],23.5 µM (active)
same,fold change,"[9]; stronger effect = lower value, cell number ratio, induced over uninduced",1.06 (inactive) and 1.01 (inactive)
same,fold change,[9]; measured here: relative caspase fold change +Dox/-Dox,0.218 and 1.14 and 0.258
same,cell count,"[9]; measured here: total cells with miR-34 induction, stronger effect = lower value",1260 and 1140 and 1760
same,cell count,[9]; measured here: total cells without miR-34 induction,1190 and 1130 and 1740
same,z-score,"[10]; MELAS cybrid survival, CellTiter-Glo 48 h, stronger effect = higher value",1.23 (inactive)
same,z-score,"[10]; Rieske KO mouse fibroblast survival, CellTiter-Glo 72 h",-4.3
same,inhibition,"[11]; at 0.5 µM, stronger effect = higher value",-7.4% (inactive) and 16.4% (inactive)
same,inhibition,"[11]; measured here: combination with BGB IC20, at 0.005 µM",-31.4% and 0.116%
same,inhibition,"[11]; measured here: combination with BGB IC40, at 0.005 µM",-87% and -10.2%
same,inhibition,"[11]; measured here: combination with BGB IC40, at 0.05 µM",-28.3% and -0.424%
same,inhibition,"[11]; measured here: combination with cisplatin, at 0.5 µM, stronger effect = higher value",51.9% and 10.9%
same,inhibition,"[11]; measured here: combination with cisplatin, at 5 µM, stronger effect = higher value",111% and 116%
same,inhibition,"[12]; BGB combo, at 5 µM",99.6% and 99%
same,inhibition,[12]; at 0.5 µM,-4.92% (inactive) and -3.55% (inactive)
same,inhibition,"[12]; cisplatin combo, at 5 µM",99% and 99.1%
same,inhibition,[12]; [19],-10.6% and -8.55%
same,inhibition,[12]; [20],4.95% and -8.23%
same,inhibition,"[12]; single agent, at 5 µM",99.5% and 99.2%
same,inhibition,"[13]; BGB IC20 combo, at 0.005 µM",-11% and 11%
same,inhibition,"[13]; BGB IC40 combo, at 0.005 µM",-16.5% and -32.8%
same,inhibition,"[13]; BGB IC40 combo, at 0.05 µM",91.3% and 98.3%
same,inhibition,[13]; at 0.5 µM,-22.3% (inactive) and -31.1% (inactive)
same,inhibition,"[13]; cisplatin combo, at 0.05 µM",91.3% and 98.3%
same,inhibition,"[13]; cisplatin combo, at 0.5 µM",-20.6% and -42.9%
same,inhibition,"[13]; cisplatin combo, at 5 µM",-38.6% and -41.8%
same,inhibition,"[13]; measured here: 5 uM single agent, at 5 µM",2.52% and -3.56%
same,inhibition,[14]; at 0.5 µM,-5.23% (inactive) and 6.87% (inactive)
same,inhibition,"[14]; measured here: with BGB IC20, at 0.5 µM",23.7% and 5.32%
same,inhibition,"[14]; measured here: with BGB IC20, at 5 µM",76.7% and 64.8%
same,inhibition,"[14]; measured here: with cisplatin IC20, at 0.5 µM",-20.9% and 1.14%
same,inhibition,"[14]; measured here: with cisplatin IC20, at 5 µM",61.5% and 60.9%
same,inhibition,"[14]; single agent, at 5 µM",70.5% and 62.3%
same,inhibition,[15]; at 0.5 µM,-2.8% (inactive) and -3.21% (inactive)
same,inhibition,"[15]; measured here: BGB combination, at 0.5 µM",3.02% and -1.78%
same,inhibition,"[15]; measured here: BGB combination, at 5 µM",81.9% and 78.2%
same,inhibition,"[15]; measured here: cisplatin combination, at 0.5 µM",-22.4% and -3.57%
same,inhibition,"[15]; measured here: cisplatin combination, at 5 µM",86.7% and 87.2%
same,inhibition,[16]; at 0.5 µM,-12.5% (inactive) and -0.136% (inactive)
same,inhibition,"[16]; cisplatin combination, at 0.5 µM",-14.9% and 2.47%
same,inhibition,"[16]; cisplatin combination, at 5 µM",78.1% and 100%
same,inhibition,"[16]; measured here: BGB IC40 combination 0.05 uM, at 0.05 µM",-20.9% and -18.5%
same,inhibition,"[16]; single agent, at 5 µM",99.5% and 99.6%
same,inhibition,[17]; at 0.5 µM,-1.45% (inactive) and 6.25% (inactive)
same,inhibition,"[17]; cisplatin combo, at 5 µM",101%
same,inhibition,"[17]; measured here: BGB IC40 combination, at 0.05 µM",-6.29% and -29%
same,inhibition,"[17]; measured here: combination with cisplatin, at 0.5 µM",-0.361% and 36.6%
same,inhibition,"[17]; single agent, at 5 µM",98.1% and 99.3%
same,inhibition,[18]; at 0.5 µM,36.2% (inactive) and 22.6% (inactive)
same,inhibition,[18]; [19],33.7% and 14.6%
same,inhibition,[18]; [20],36.4% and 26.5%
same,inhibition,"[18]; single agent, at 0.05 µM",-59.2% and -23.1%
same,inhibition,"[18]; single agent, at 5 µM",98.9% and 98.3%
COc1cc(C(C)C)c(Oc2cnc(NC(CO)CO)nc2N)cc1I,outcome,[1],inactive
same,AC50,[4],14.8 µM (active)
same,outcome,[5],inactive
same,outcome,[6],inactive
same,outcome,[7],inactive
same,outcome,[3],inactive
same,outcome,[8],inactive
